Measured values reported in the supplement of paper PMC6555819.

Experiments:
Assay in all cases: PBM binding z-score (relative to random genomic background probes); higher = stronger binding; sequences stand for … in GC…GCGATTGACAGCGTAGAATGAAGG
[1] = tested on: RARb homodimer (NR concentration 270 nM)
Procedure, shortened: (§1)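 Antibodies against each partner of ligand-free nuclear receptor dimers (one per run) detected binding on custom Agilent 4×180K protein-binding microarrays after 1 h incubation. The double-stranded probes had 34-nt variable regions carrying direct-repeat seeds, single-nucleotide variants, half-site ablations and random human genomic background sequences. Binding z-scores, from regression-normalized fluorescence, use the random background probes as reference.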

[2] = tested on: RARg:RXRa (NR concentration 270 nM, RXRa partner concentration 90 nM)
Procedure, shortened: as §1

[3] = tested on: RARg homodimer (NR concentration 270 nM)
Procedure, shortened: as §1

[4] = tested on: RXRa DBDmut IVT, anti-RXR (DBD mutation: RXRa K156A/R161A, NR concentration 90 nM)
Procedure, shortened: as §1

[5] = tested on: RXRa homodimer (NR concentration 180 nM)
Procedure, shortened: as §1

[6] = tested on: THRa:RXRa (NR concentration 90 nM, RXRa partner concentration 90 nM)
Procedure, shortened: as §1

[7] = tested on: THRa homodimer (NR concentration 90 nM)
Procedure, shortened: as §1

[8] = tested on: VDR:RXRa (NR concentration 270 nM, RXRa partner concentration 90 nM)
Procedure, shortened: as §1

[9] = tested on: VDR homodimer (NR concentration 270 nM)
Procedure, shortened: as §1

| Sequence | PBM binding z-score [1] | PBM binding z-score [2] | PBM binding z-score [3] | PBM binding z-score [4] | PBM binding z-score [5] | PBM binding z-score [6] | PBM binding z-score [7] | PBM binding z-score [8] | PBM binding z-score [9] |
| --- | --- | --- | --- | --- | --- | --- | --- | --- | --- |
| CGTCCAAGGTCAGCAGATCAGTGAAAGCGACGTG | 3.69 | 4.89 | 5.8 | 2.42 | 3.8 | 3.42 | 2.11 | 2.37 | 0.793 |
| GTTATTAGTTGAAAGGGCAACCGAATGATTCTCG | 2.41 | 1.75 | 1.95 | 1.16 | 1.64 | 1.18 | 0.669 | 1.24 | 1.55 |
| TCATACAGGTAAAGGTGAAAGTCGAACGATATGA | 1.73 | 1.78 | 1.69 | 1.17 | 2.23 | 1.46 | 0.0499 | 1.13 | 0.141 |
| TCTTGTAGATCAGCAGGTTAAGCAAGCTGGCCAA | -0.0177 | -0.192 | -0.525 | 0.455 | 0.213 | -0.00536 | -0.897 | 0.275 | -0.751 |
| TCAGACAGGTGAAGGTAATTCAGGTACGCAGTCG | 0.916 | 0.717 | 0.626 | 1.5 | 1.08 | 1.81 | 0.574 | 1.1 | 0.38 |
| TCTTGTAGATCAATAGAGGTTACGAAAGTGCGCT | 1.7 | 1.05 | 0.657 | 0.65 | 1.54 | 2.75 | 0.12 | 2.15 | 0.507 |
| GCTGCTAGGTCAACTGACGGTCAGCTAAAGCTCG | 4.31 | 6.76 | 5.94 | 1.64 | 3.33 | 3.21 | 0.993 | 1.88 | -0.00537 |
| CCTCGGAGGACACAAGGTCAGAGCTGTCCGCTTT | 3.68 | 3.85 | 3.74 | 0.757 | 2.07 | 3.65 | 1.57 | 1.88 | 0.992 |
| CCGAATGGGGCAAGGTTACCATAACGCACAGCCA | 1.24 | 1.05 | 1.37 | 0.000118 | 1.39 | 1.26 | 0.404 | 0.34 | 0.214 |
| ATATGTAGGTTACATCCGGGGCATTCAGGCTATG | 1.23 | 1.76 | 1.3 | 0.51 | 1.12 | 1.83 | 0.704 | 1.23 | 0.977 |
| CCTAGCAGGCCAGGGCCACTCAAGCATTTCGCTT | -0.124 | -0.441 | -0.124 | -0.762 | -0.718 | -0.482 | -0.794 | -1.03 | -0.946 |
| GCTAGCAGGTCATTTGGGTCACTCAATGACGGGC | 3.52 | 4.5 | 4.38 | 2.82 | 4.23 | 3.74 | 1.48 | 5.92 | 3.25 |
| CCTACTGGGCCCAGGTCATTGATCAGTCAAAGCA | 2.14 | 2.06 | 1.28 | -0.46 | 1.47 | 2.93 | 2.15 | 1.7 | 1.25 |
| CCTTACGGGTGACGAGGTTATAGCACGACGAGCG | 1.05 | 1.29 | 0.849 | -0.461 | 1.95 | 1.33 | 0.317 | 0.935 | 0.36 |
| AGAATGTGGTTACCAAAGATCAGGGAAACGCTTG | -0.487 | 0.0233 | 0.17 | -0.485 | 0.156 | -0.05 | -0.409 | -0.233 | -0.534 |
| CGAACTGGGTCAAGGACAGTGAATCTCCGCACGC | 2.55 | 3.53 | 3.36 | 0.955 | 2.54 | 2.76 | 1.56 | 1.46 | 0.325 |
| TAGCCTAGGTCAATCAGGGGCCAGTATAGAAAGC | 3.1 | 5.75 | 4.13 | 0.358 | 2.51 | 3.22 | 0.496 | 2.32 | 0.332 |
| CCTCGGAGGACAGGAGGTCAGAGCTGTCCGCTTT | 3.17 | 3.42 | 3.29 | 0.04 | 2.07 | 2.67 | 0.822 | 1.47 | 0.982 |
| TTACCAAGGTGAAAGCTCGTTGATGCACGCCTTG | 0.13 | 0.342 | 0.28 | -0.23 | 0.617 | 1.38 | 0.107 | -0.288 | -0.644 |
| TCTATTAGTTGATTAGGGCCACCGAAACAGCGGA | 0.67 | 0.31 | 0.582 | 1.19 | 0.411 | 1.09 | 0.613 | 0.782 | 0.435 |
| ATCTCTAGTTAACCAAGTTCAGTGAATGCCGAAC | 1.4 | 0.578 | 0.612 | 0.814 | 0.549 | 1.19 | 0.332 | 2.46 | 3.16 |
| ACTCGGCGGACAAAGGTCAGAGCTACGCCAGTGA | 4.19 | 5.15 | 4.72 | 0.437 | 4.46 | 2.39 | 0.00347 | 2.44 | 0.793 |
| CCTAGTTGCTCAGGAGGTCACACACCGGATATGA | 4.04 | 4.26 | 3.65 | 1.26 | 4.71 | 3.75 | 2.69 | 3.76 | 2.65 |
| TCAGACAGGTGAACGTAACTCAGGTACGCAGTCG | 0.813 | 0.793 | 0.768 | 0.94 | 1.32 | 0.679 | 0.264 | 0.682 | 0.361 |
| TCTTGTAGATCAAAGGTTAAGCAAGCCGAAGCCT | 1.9 | 1.98 | 0.759 | 0.824 | 3.56 | 1.51 | -0.503 | 1.65 | -0.138 |
| CCGAGTAGGTTATGGGGCATTCAGGCAACGGTGA | 1.08 | 0.469 | 0.552 | 0.0295 | 0.728 | 0.503 | 0.317 | -0.0737 | -0.196 |
